From PubChem BioAssay AID720513 (Broad Institute, 2013)
In all, about 2,100 compounds went through this assay and about 480 (23%) were called active. Roughly 5% stayed inconclusive and do not appear here.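 How the source made its calls: active means fitted curve reaches 40% activation at or below the top valid concentration, in every replicate test; inconclusive means replicate tests disagree on the call; inactive means the rest, including activity in the opposite direction.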 These entries were drawn from the full list. Measured potencies and affinities stand elsewhere.

assay: activators raising PGC1a acetylation in cells, dose response, cell-based, cherry-picked samples, set 6 (AID 720513); conditions: U2OS PGC1a acetylation AlphaLISA, overnight, 0 = neutral, -100 = inhibitor control; series mostly up to 19.5 µM; activation (acetylation increase): at the top concentration;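 further: cells made to overexpress flag tagged PGC1a plus GCN5 acetyltransferase by viral infection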

Activation (acetylation increase), inactive:
Cc1ccc(C)c(S(=O)(=O)N(C(=O)c2ccncc2)c2ccc(OC(=O)c3ccncc3)cc2)c1 -16%
C=CCNC(=O)c1cnn(-c2ccccc2)c1-c1ccccc1 -2.56%
CO[C@@H]1CN(C)C(=O)c2ccc(NC(C)=O)cc2OC[C@@H](C)N(C(=O)Cc2cccnc2)C[C@@H]1C 28.7%
O=C(Cn1ncc(Cl)c(Cl)c1=O)NCC1CCCCC1 -101%
C[C@@H]1CN([C@H](C)CO)C(=O)Cc2cc(NC(=O)CCC(F)(F)F)ccc2O[C@H]1CN(C)S(C)(=O)=O -4.24%
CCOC(=O)C1=C(Nc2ccccc2)OCC1=O 4.43%
O=C(NCc1cccnc1)/C(=C/c1ccc(-c2ccc(Cl)cc2)o1)S(=O)(=O)c1ccccc1 -92%
CC1=CCC2C(=O)N(c3cccc(C(=O)NCc4ccccc4)c3)C(=O)C2C1 (centres undefined) 11.3%
Cc1ccc(S(=O)(=O)Nc2cccc3c2O[C@H](CN(C)Cc2ccc(Cl)c(Cl)c2)[C@@H](C)CN([C@@H](C)CO)C3=O)cc1 28.7%
CN(C)c1nc(SCCOC(=O)COc2ccc(Cl)cc2Cl)nc(N(C)C)n1 -18.6%
CCCc1cc(=O)oc2cc(C)cc(O)c12 29.2%
CC(=O)Nc1ccc2c(CSc3nncs3)cc(=O)oc2c1 -36.6%
COC(=O)[C@]1(Cc2ccccc2)N=C(c2ccc(OCCCO)cc2)O[C@@H]1c1ccccc1CN=[N+]=[N-] 21.8% [at 10 µM]
O=[N+]([O-])c1cc(F)c2cccnc2c1O -22.2%
Cc1ccc2[nH]c3ccccc3c(=O)c2c1 35.3%
CCN(CC(=O)Nc1ccccc1C(F)(F)F)C(=O)CCSc1ccc(F)cc1 -15.4%
O=C(CCNNC(=O)c1ccncc1)NCc1ccccc1 17.4%
O=C(NCc1cccnc1)/C(=C\c1ccc(-c2ccc(Cl)c(Cl)c2)o1)S(=O)(=O)c1ccccc1 -100%
O=C(NCc1cccnc1)C1CC(=O)N(C2CCCCC2)C1 (centres undefined) 8.12%
O=C(NCc1cccnc1)/C(=C\c1ccc(-c2cccc(Cl)c2)o1)S(=O)(=O)c1ccccc1 -82.5%
O=C(Cc1ccccn1)NCC[C@H]1CC[C@@H](NC(=O)Nc2ccc(C(F)(F)F)cc2)[C@@H](CO)O1 6.59%
O=C(NC1=NCCS1)C1CC(=O)N(c2ccccc2)C1 (centres undefined) -2.16%
O=C(Nc1cccc2[nH]ncc12)c1ccc(F)cc1 -26.8%
O=C(C[C@@H]1CC[C@@H](NC(=O)C2CCC2)[C@H](CO)O1)NCC1CC1 -10.2%
CCC(=O)Nc1ccc(C(=O)COC(=O)c2sc(C)nc2C)cc1 13.9%
CC(C)C[C@H]1CNC(=S)N1CC1CCCN1C[C@H](Cc1ccccc1)N1C[C@H](Cc2ccc(O)cc2)N(CC2CCCCCC2)C1=S (some centres undefined) 26%
CC(N=C1NS(=O)(=O)c2ccccc21)C(=O)NCCCc1ccccc1 (centres undefined) -53.2%
CCOc1ccc2nc(NCCNC(=O)Nc3ccccc3)c(C#N)cc2c1 -44.2%
Cc1ccccc1OCC(O)CNC1CCC(NCC(O)COc2ccccc2C)CC1 (centres undefined) -100%
C[C@H](CO)N1C[C@H](C)[C@H](CN(C)C(=O)CN(C)C)Oc2cc(-c3cncnc3)ccc2S1(=O)=O 25.6%
CCN1CCN(Cc2ccc(NC(=O)c3cc(NC(=O)c4cncc(-c5ccc(C#N)cc5)c4)cc(OC)c3)cc2C(F)(F)F)CC1 -96.9%
COc1ccc(OCCc2nnc(N)s2)cc1 14.7%
CN(NC(=O)c1ccccc1F)c1nc(C(F)(F)F)nc2ccccc12 -8.44%
C[C@@H](C(=O)Nc1nc2ccc(F)cc2s1)N1C(=O)C2CC=CCC2C1=O (some centres undefined) -25.2%
C[C@@H]1CN([C@H](C)CO)S(=O)(=O)c2ccc(C#CC3CCCC3)cc2O[C@H]1CN(C)C 36.3%
O=C(NCC1CC1)Nc1ccccc1F -3.11%
C/C=C/c1ccc2c(c1)O[C@@H](CN(C)C(=O)NC(C)C)[C@H](C)CN([C@H](C)CO)S2(=O)=O 8.88%
Fc1ccc(-c2ccc(C3[C@@H]4CN(Cc5ccccc5)C[C@H]3N4)cc2)cc1 (some centres undefined) -91.3% [at 21 µM]
Cc1cccc(-c2ccc(C3[C@@H]4CN(Cc5cccc(F)c5)C[C@H]3N4)cc2)c1 (some centres undefined) -44.5%
COc1ccccc1CN1C[C@@H]2N[C@H](C1)C2c1ccc(-c2ccccc2)cc1 (some centres undefined) -3.96%
COc1ccc(-c2ccc(C3[C@@H]4CN(Cc5ccccn5)C[C@H]3N4)cc2)cc1 (some centres undefined) -17.6%
COc1cccc(-c2ccc(C3[C@@H]4CN(Cc5cccc(F)c5)C[C@H]3N4)cc2)c1 (some centres undefined) -97.7% [at 21 µM]
Fc1cccc(CN2C[C@@H]3N[C@H](C2)C3c2ccc(-c3ccccc3)cc2)c1 (some centres undefined) -98% [at 21 µM]
CC1CN(C(=O)COC(=O)[C@@H]2CC(O)CN2S(=O)(=O)c2ccc3c(c2)OCCO3)CC(C)O1 (some centres undefined) 8.73%
CCn1c(C)c(C)c2cc(C(=O)NCCN3CCOCC3)ccc21 -19.1%
CN1C(C(=O)Nc2ccccn2)=C(O)c2sc(Cl)cc2S1(=O)=O 9.35%
CO[C@H]1CN(C)C(=O)c2cc(NS(C)(=O)=O)ccc2OC[C@H](C)N(C(=O)NC(C)C)C[C@H]1C 19.4%
C[C@@H]1CN([C@@H](C)CO)S(=O)(=O)c2ccc(C#CC3CCCCC3)cc2O[C@H]1CN(C)Cc1cccnc1 -47.2%
CN1CCN2c3ncccc3Cc3ccccc3[C@@H]2C1 11.6%
Fc1ccc(/C=C2\CCCC3=C2Nc2ncnn2C3c2ccc(F)cc2)cc1 (centres undefined) -95.2%
CC(C)(C)NS(=O)(=O)c1ccc(CCC(=O)N2CCOCC2)cc1 0.217%
CCC(=O)N[C@H]1CC[C@H](CCNC(=O)Nc2ccc(C(F)(F)F)cc2)O[C@H]1CO -29.5%
COc1cccc(CN2C[C@@H]3N[C@H](C2)C3c2ccc(-c3ccccc3OC)cc2)c1 (some centres undefined) -2.92%
COc1cc(CN2C[C@@H]3N[C@H](C2)C3c2ccc(-c3ccccc3C)cc2)cc(OC)c1 (some centres undefined) -95.4%
CC(C)c1ccc(-c2nnn(CC(=O)N3CCCCC3)n2)cc1 -13%
Cc1ccc(S(=O)(=O)N2CCCC2)cc1C(=O)O -7.65%
CN(C)CCCN(C(=O)CCOc1ccccc1)c1nc2ccc(F)cc2s1 -99%
CC(C)NC(=O)N(C)C[C@H]1Oc2c(NS(=O)(=O)c3cn(C)cn3)cccc2C(=O)N([C@@H](C)CO)C[C@@H]1C 16.2%
CC(C)[C@H](C)NC(=O)N(C)C[C@@H]1OCc2ccccc2-c2ccccc2C(=O)N([C@@H](C)CO)C[C@H]1C 15.2%
C[C@@H]1CN([C@@H](C)CO)C(=O)c2c(c3ccccc3n2C)-c2ccccc2CO[C@H]1CN(C)S(=O)(=O)c1ccsc1 -6.93%
CC(C)CC#Cc1cnc2c(c1)C(=O)N([C@@H](C)CO)C[C@@H](C)[C@H](CN(C)C(=O)c1ccccc1)O2 -31.3%
CCN(C(=O)COC(=O)/C=C/c1cccc(Cl)c1)c1c(N)n(Cc2ccccc2)c(=O)[nH]c1=O -4.91%
Clc1ccccc1OCCCCN1CCCC1 -20.9%
CO[C@H]1CN(C)C(=O)c2cc(NS(C)(=O)=O)ccc2OC[C@@H](C)N(C(=O)CC2CC2)C[C@H]1C -18.1%
CCOC(=O)CSc1nccc(N(C)C)c1C#N 4.27%
CC(NCc1cccs1)C(=O)NC1CCCCC1 (centres undefined) -2.99%
O=C(OCc1cnc(Cl)s1)c1cccs1 11.2%
CO[C@@H]1CN(C)C(=O)c2ccc(NC(=O)c3ccc(Oc4ccccc4)cc3)cc2OC[C@@H](C)N(C(C)=O)C[C@H]1C -36.3% [at 21 µM]
COc1ccc(S(=O)(=O)N(C)C[C@H]2Oc3ccc(NC(=O)CCN4CCOCC4)cc3C(=O)N([C@@H](C)CO)C[C@@H]2C)cc1 4.36% [at 21 µM]
O=C(Nc1ccc([N+](=O)[O-])cn1)c1ccc(Br)o1 -6.47%
CSCC[C@H](NC(=O)c1ccc(Br)o1)c1nnc2ccccn12 -1.9%
CC(=O)N(C)C[C@@H]1Oc2cc(-c3ccc(F)cc3)ccc2S(=O)(=O)N([C@H](C)CO)C[C@H]1C 35.3%
C[C@@H]1CN([C@@H](C)CO)C(=O)c2cccc(NC(=O)C3CCCCC3)c2O[C@@H]1CN(C)CC1CCCCC1 14.1%
COc1cc(NC(=O)c2[nH]cnc2C(N)=O)cc(C(=O)Nc2cccc(C(F)(F)F)c2)c1 -110%
O=C(Nc1cccc(Cl)c1)c1cncn1-c1ccc(F)cc1 4.8%
COc1cnc(-c2ccccn2)nc1Sc1ccc(C)cc1 26.8%
CCOC(=O)C1(Cc2cccc(Cl)c2)CCCN(C(=O)c2cccnc2)C1 (centres undefined) -5.9%
C[C@H]1CCCCO[C@@H](CN(C)C(=O)c2ccccc2)[C@@H](C)CN([C@@H](C)CO)C(=O)c2cc(NC(=O)Nc3ccc(F)cc3)ccc2O1 7.64%
C[C@@H]1CN([C@@H](C)CO)C(=O)c2cc(NS(C)(=O)=O)ccc2O[C@@H](C)CCCCO[C@H]1CN(C)C(=O)Nc1ccc(F)cc1 36.6%
C[C@H]1CN([C@@H](C)CO)C(=O)CCCn2nncc2CO[C@@H]1CN(C)C(=O)c1ccc(N2CCN(C)CC2)cc1 5.03%
C[C@H]1CN([C@@H](C)CO)C(=O)c2cc(-c3cncnc3)cnc2O[C@@H]1CN(C)C(=O)c1cccc(F)c1 25.1%
C[C@@H]1CN([C@H](C)CO)C(=O)c2cccc(NC(=O)c3nc4ccccc4s3)c2O[C@@H]1CN(C)C(=O)Nc1ccc(F)cc1 4.4%
C[C@H]1CN([C@@H](C)CO)C(=O)c2cc(C#Cc3ccc(F)cc3)cnc2O[C@@H]1CN(C)C(=O)Nc1ccc(F)cc1 -7.59% [at 21 µM]
CCOC(=O)CN1C(=N)N(c2nc(NC(C)C)nc(OC)n2)CC1=O 15%
CC1CCc2sc(C(=O)Nc3nnc(SCc4ccc(F)cc4)s3)cc2C1 (centres undefined) 2.39%
CCc1ccc(-c2cn3nc(-c4ccccc4)cnc3n2)cc1 8.74%
COCC(=O)Nc1ccc2c(c1)OC[C@H](C)N(C(=O)c1ccccc1F)C[C@H](C)[C@H](OC)CN(C)C2=O 20.8%
OC[C@@H]1[C@H](c2ccc(/C=C/c3ccccc3)cc2)[C@H]2CN(CCC(F)(F)F)CCCCN12 -58.3%

outcome, inactive:
COc1cc(CN2C[C@@H]3N[C@H](C2)C3c2ccc(-c3cccc(OC)c3)cc2)cc(OC)c1 (some centres undefined)
